Assay results as given in PubChem BioAssay AID1362 (SRMLSC, 2008).
Out of some 190,000 compounds screened, about 4,000 (2.1%) were called active. Rule as the data show it: active = inhibition above about 58%; inactive = the rest, inconclusive results apart; tested in S. cerevisiae. Shown is part of a subset that was picked to be rich in actives.

Assay: growth inhibition of WT strain, primary screen, mitochondrial fusion inhibitor project, WT and mutant strains, chemical genetic (AID 1362)
Conditions: mitochondrial fusion phenotypic screen, at 10 µM
[1] = WT strain, growth inhibition, stronger effect = higher value

## C/C(=N\NC(=S)NCc1ccccc1)c1ccc(Cl)cc1
[1]
  inhibition: 31.1% (inactive)
Mutant strain inhibition
  inhibition: 21.1%

## C/C(N)=C(/C#N)C(=O)COC(=O)CNS(=O)(=O)c1ccc(C)cc1
[1]
  inhibition: -9.23% (inactive)
Mutant strain inhibition
  inhibition: 5.26%

## O=C1COc2ccc(NC(=O)N3CCN(c4ccc(F)cc4)CC3)cc2N1
[1]
  inhibition: 74.7% (active)
Mutant strain inhibition
  inhibition: 0.98%

## O=C(Nc1ccc(Cl)cc1)c1ccsn1
[1]
  inhibition: 12.9% (inactive)
Mutant strain inhibition
  inhibition: 28%

## O=C(Nc1ccc2cn[nH]c2c1)c1ccc(S(=O)(=O)N2CCOCC2)cc1
[1]
  inhibition: 2.7% (inactive)
Mutant strain inhibition
  inhibition: 11.1%

## Cc1nnc(SC(C(=O)Nc2cc(Cl)cc(Cl)c2)c2ccccc2)[nH]c1=O (centres undefined)
[1]
  inhibition: 1.45% (inactive)
Mutant strain inhibition
  inhibition: 9.8%

## CCCS(=O)(=O)N1CCC(CCOc2ccccc2)(C(=O)OCC)CC1
[1]
  inhibition: 5.25% (inactive)
Mutant strain inhibition
  inhibition: -7.89%

## Oc1ccc(CNc2ccccc2O)cc1
[1]
  inhibition: 62% (active)
Mutant strain inhibition
  inhibition: 57.4%

## COc1cccc(-c2cc3nc4c(c(N5CCC6(CC5)OCCO6)n3n2)CCCC4)c1
[1]
  inhibition: 69.6% (active)
Mutant strain inhibition
  inhibition: 33.9%

## OCC1(CCOc2ccccc2)CCN(Cc2cn[nH]c2-c2ccccc2)CC1
[1]
  inhibition: 15.8% (inactive)
Mutant strain inhibition
  inhibition: -2.31%

## C=CCN(CC=C)C(=O)COC(=O)c1n[nH]c2ccccc12
[1]
  inhibition: 3.05% (inactive)
Mutant strain inhibition
  inhibition: 3.34%

## Cc1nc(NCCN)c(C#N)c2c1COC(C)(C)C2
[1]
  inhibition: 24.4% (inactive)
Mutant strain inhibition
  inhibition: 10.2%

## CCCSc1nc(NCc2ccco2)c2c3c(sc2n1)COC(C)(CC)C3 (centres undefined)
[1]
  inhibition: 58.6% (active)
Mutant strain inhibition
  inhibition: 41.2%

## CCc1ccccc1NC(=O)c1cccs1
[1]
  inhibition: 2.87% (inactive)
Mutant strain inhibition
  inhibition: -2.72%

## COc1ccc(CNC(=O)CN2CCC(n3nnc4cc(F)ccc43)CC2)cc1
[1]
  inhibition: 3.98% (inactive)
Mutant strain inhibition
  inhibition: -18.3%

## O=C(O)Cc1ccc(NCc2ccccc2Cl)cc1
[1]
  inhibition: 2.97% (inactive)
Mutant strain inhibition
  inhibition: -2.38%

## CCC(=O)Nc1ccc2nc(C)n(Cc3ccccc3Cl)c(=O)c2c1
[1]
  inhibition: 62.4% (active)
Mutant strain inhibition
  inhibition: 62.2%

## Cc1ccc(NC(=S)NCc2ccccc2Cl)c(C)c1
[1]
  inhibition: 41% (inactive)
Mutant strain inhibition
  inhibition: -1.48%

## CC12CCC(C(=O)N(c3cccc(Cl)c3)C1=O)C2(C)C (centres undefined)
[1]
  inhibition: 15.3% (inactive)
Mutant strain inhibition
  inhibition: 1.52%

## Cc1cccc(C)c1OCC(O)CN1CCCCC1 (centres undefined)
[1]
  inhibition: -0.96% (inactive)
Mutant strain inhibition
  inhibition: 0.39%

## Cc1c(NC(=S)NCc2ccc(F)cc2)cccc1[N+](=O)[O-]
[1]
  inhibition: 5.62% (inactive)
Mutant strain inhibition
  inhibition: 3.03%

## COc1cc(CNC2CCCCC2)c(Br)cc1OC1CCCC1
[1]
  inhibition: 18.3% (inactive)
Mutant strain inhibition
  inhibition: 20.6%

## Cc1cc(C#N)c(SCC(N)=O)nc1-c1ccc(F)cc1
[1]
  inhibition: -8.84% (inactive)
Mutant strain inhibition
  inhibition: 0.95%

## CCCC1CCC(=NNC(=S)NCCc2ccccc2)CC1 (centres undefined)
[1]
  inhibition: 66.8% (active)
Mutant strain inhibition
  inhibition: 40.1%

## Cc1cccc(-n2cc(CN3CCN(C(=O)c4ncn[nH]4)CC3)c(-c3cccc(F)c3)n2)c1
[1]
  inhibition: 10.2% (inactive)
Mutant strain inhibition
  inhibition: -17.8%

## O=C(Nc1ccc(F)cc1)N1CCN(c2ccc(F)cc2)CC1
[1]
  inhibition: -9.94% (inactive)
Mutant strain inhibition
  inhibition: -0.68%

## C/C(=N\NC(=S)NC1CCCCC1)c1ccc(C)o1
[1]
  inhibition: 76.5% (active)
Mutant strain inhibition
  inhibition: 64.5%

## COc1ccc(C)cc1NC(=O)c1ccc(-c2ccc(C(C)=O)cc2)o1
[1]
  inhibition: 15.7% (inactive)
Mutant strain inhibition
  inhibition: 5.74%

## c1ccc2c(c1)OCC(c1nn3cnnc3s1)O2 (centres undefined)
[1]
  inhibition: 15.5% (inactive)
Mutant strain inhibition
  inhibition: 14.4%

## Cc1nc(N2CCOCC2)c2c(C)c(C(=O)Nc3ccc(C(F)(F)F)cc3)sc2n1
[1]
  inhibition: 47.4% (inactive)
Mutant strain inhibition
  inhibition: -8.5%

## COc1ccc2occ(C(=O)c3ccc(N=C(C)N(C)C)cc3)c2c1
[1]
  inhibition: 6.86% (inactive)
Mutant strain inhibition
  inhibition: 8.79%

## c1ccc(-c2cc(N3CCCCC3)c3ccccc3n2)cc1
[1]
  inhibition: 36.4% (inactive)
Mutant strain inhibition
  inhibition: 49.1%

## COCCCNC(=S)NCCNc1nc2cc(C)c(C)cc2cc1C#N
[1]
  inhibition: 7.68% (inactive)
Mutant strain inhibition
  inhibition: 10.7%

## O=C(NCCCNc1ccc([N+](=O)[O-])cc1Cl)c1ccccc1F
[1]
  inhibition: -8.75% (inactive)
Mutant strain inhibition
  inhibition: -6.43%

## Cc1ccc(-n2c(SCC(=O)Nc3ncc(Cl)cc3Cl)nc3ccccc32)cc1
[1]
  inhibition: 74.2% (active)
Mutant strain inhibition
  inhibition: 43.6%

## CCOc1ccccc1Oc1cn[nH]c1-c1ccc(OC)cc1O
[1]
  inhibition: 61.8% (active)
Mutant strain inhibition
  inhibition: 25.6%

## OCCC1CN(Cc2cccc(O)c2)CCN1CCc1ccccc1 (centres undefined)
[1]
  inhibition: 9.78% (inactive)
Mutant strain inhibition
  inhibition: 8.67%

## O=C(N/N=C/c1c(Cl)[nH]c2ccccc12)c1sc2ccccc2c1Cl
[1]
  inhibition: 61.8% (active)
Mutant strain inhibition
  inhibition: 41.3%

## S=c1nc(C23CC4CC(CC(C4)C2)C3)nc2sccn12
[1]
  inhibition: 23.5% (inactive)
Mutant strain inhibition
  inhibition: 16.9%

## CC(C)(C)N(CC#CCC(O)(c1ccccc1)C1CCCC1)CCO (centres undefined)
[1]
  inhibition: -9.77% (inactive)
Mutant strain inhibition
  inhibition: -9.45%

## Cc1[nH]n(-c2cccc(Cl)c2)c(=O)c1/C=N/n1c(C)nc2ccccc2c1=O
[1]
  inhibition: -0.49% (inactive)
Mutant strain inhibition
  inhibition: -9.97%

## Cc1ccc(Nc2nnc(SCC(=O)c3cc4ccccc4o3)s2)cc1C
[1]
  inhibition: 0.56% (inactive)
Mutant strain inhibition
  inhibition: 20.2%

## CCOc1ccc(NC(=O)CCC(=O)N/N=C/c2ccc([N+](=O)[O-])s2)cc1
[1]
  inhibition: 60.3% (active)
Mutant strain inhibition
  inhibition: 17.2%

## COc1ccc(N(C(=O)c2cccnc2)S(=O)(=O)c2ccc3c(c2)n(C)c(=O)n3C)cc1
[1]
  inhibition: -46.4% (inactive)
Mutant strain inhibition
  inhibition: -32.1%

## CC(CO)NCC12CC3CC(CC(C3)C1)C2 (centres undefined)
[1]
  inhibition: -17.6% (inactive)
Mutant strain inhibition
  inhibition: -8.59%

## COc1ccc(C(=O)NNC(=O)c2cc(C)[nH]n2)cc1
[1]
  inhibition: -20% (inactive)
Mutant strain inhibition
  inhibition: -23.8%

## COc1ccc(CCN=C2SCC(=O)N2Cc2ccccc2)cc1OC
[1]
  inhibition: -7.75% (inactive)
Mutant strain inhibition
  inhibition: -8.9%

## O=C(C1CCCO1)N1CCN(C(=S)Nc2cccc(Cl)c2)CC1 (centres undefined)
[1]
  inhibition: -4.05% (inactive)
Mutant strain inhibition
  inhibition: 25.8%

## Cc1cc(C)c(C#N)c(SCC(=O)Nc2ccccc2)n1
[1]
  inhibition: 9.11% (inactive)
Mutant strain inhibition
  inhibition: -9.66%

## COc1ccc(NS(=O)(=O)c2ccc(O)c(C(=O)OCC(=O)NC3CCCCC3)c2)cc1
[1]
  inhibition: -15% (inactive)
Mutant strain inhibition
  inhibition: 17.3%

## O=C(CN(CC1CCCO1)C(=O)CNS(=O)(=O)c1ccc(F)cc1)NCc1ccco1 (centres undefined)
[1]
  inhibition: -16.3% (inactive)
Mutant strain inhibition
  inhibition: -1.9%

## Cc1ccc(NC(=O)NNC(=O)c2sccc2-n2cccc2)cc1
[1]
  inhibition: -13.1% (inactive)
Mutant strain inhibition
  inhibition: -0.19%
